Measurements from PubChem BioAssay.
Active and inactive are the calls of the source.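 The calls were made as follows: active = Her2 level under about 52% in both replicate screens, with viability over 70% of control (limit read from the data); inconclusive = Her2 under the limit in one screen only, or viability under 70%; inactive = Her2 level above the set limit.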

System: not listed separately
Assay: Her2 expression decrease, cell viability multiplex – SKBR3 breast tumor cells, AlphaScreen, ATP viability, primary screen (AID 461);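 as to Her2 level: lower value means less Her2 protein in the cells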;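 as to viability: percent of carrier control wells set as 100% viability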
Conditions: SKBR3 Her2 protein level, 18-24 h, measured here: SKBR3 viability, ATP luminescence, at 10 µM
With `COc1ccc(-c2cc3n(n2)CCc2nc4ccccc4n2-3)cc1` the viability was 95.5%. For `CCc1nc2scc(-c3ccccc3)c2c(=O)n1N`, the viability was 136%. Work on `O=S(=O)(Nc1cccc2ncccc12)c1cccs1` yielded a viability of 256%. In the case of `O=C(O)c1cccc(CN2C(=O)SC(Nc3ccccc3)C2=O)c1` (stereo unspecified), the viability is reported as 110%. In the case of `Cc1nc2ccc(N3C(=O)CCC3=O)cc2[nH]1`, the viability is reported as 100%. Compound `COCCn1nnnc1C(c1ccc(OC)cc1)N1CCN(c2ccccc2F)CC1` (stereo unspecified) has a viability of 100%. For `O=S(=O)(c1ccc2nc(Cc3cccc(C(F)(F)F)c3)[nH]c2c1)N1CCOCC1`, the viability was 104%. For `Cc1nnc(SCC(=O)N(C(C)C)C(C)C)nc1C`, the viability was 75.5%. `O=C(NC1CCCCC1)C1CC(O)CN1C(=O)OCc1ccccc1` (stereo unspecified) showed a viability of 88%. `CCOC(=O)c1ccc(CC2S/C(=C(\C#N)C(C)=O)NC2=O)cc1` (stereo unspecified) gave a viability of 91.5%. `COc1ccc(C2CC(=O)C(C=NCCN3CCOCC3)=C(O)C2)cc1` (stereo unspecified) gave a viability of 87.5%. Work on `CN1C(=O)CCC1(O)c1ccccc1` (stereo unspecified) yielded a viability of 89%. Compound `O=c1[nH]c(/C(=N\O)c2ccccc2)no1` has a viability of 93.5%. `COC(=O)C1=C(N)Oc2cc(C)[nH]c(=O)c2C1c1ccncc1` (stereo unspecified) gave a viability of 132%. For `O=C(c1cc(S(=O)(=O)N2CCOCC2)ccc1F)N1CCCc2ccccc21`, the viability was 99%. For `CCc1nc(C)c(C#N)c2cc(OC)c(OC)cc12`, the viability was 103%. `COc1ccc2c(c1OC)C(=O)N(c1ccc3c(c1)CCC3)C2=O` showed a viability of 96.5%. With `COc1cc(CC(=O)NCc2ccc3c(c2)OCO3)cc(OC)c1OC` the viability was 99%. Compound `COc1ccc(CCNC(=O)c2ccc(N3CCCC3=O)cc2)cc1OC` has a viability of 102%. With `COc1ccccc1NC(=O)c1ccc(COc2ccccc2OC)o1` the viability was 95.5%. For `COc1ccc(NC(=O)CSC2=C(C#N)C(c3ccco3)C3=C(CCCC3=O)N2)c(OC)c1` (stereo unspecified), the viability was 108%.

Biological target: Receptor tyrosine-protein kinase erbB-2 (Homo sapiens) (UniProt P04626)
Sequence (P04626 whole entry, looked up): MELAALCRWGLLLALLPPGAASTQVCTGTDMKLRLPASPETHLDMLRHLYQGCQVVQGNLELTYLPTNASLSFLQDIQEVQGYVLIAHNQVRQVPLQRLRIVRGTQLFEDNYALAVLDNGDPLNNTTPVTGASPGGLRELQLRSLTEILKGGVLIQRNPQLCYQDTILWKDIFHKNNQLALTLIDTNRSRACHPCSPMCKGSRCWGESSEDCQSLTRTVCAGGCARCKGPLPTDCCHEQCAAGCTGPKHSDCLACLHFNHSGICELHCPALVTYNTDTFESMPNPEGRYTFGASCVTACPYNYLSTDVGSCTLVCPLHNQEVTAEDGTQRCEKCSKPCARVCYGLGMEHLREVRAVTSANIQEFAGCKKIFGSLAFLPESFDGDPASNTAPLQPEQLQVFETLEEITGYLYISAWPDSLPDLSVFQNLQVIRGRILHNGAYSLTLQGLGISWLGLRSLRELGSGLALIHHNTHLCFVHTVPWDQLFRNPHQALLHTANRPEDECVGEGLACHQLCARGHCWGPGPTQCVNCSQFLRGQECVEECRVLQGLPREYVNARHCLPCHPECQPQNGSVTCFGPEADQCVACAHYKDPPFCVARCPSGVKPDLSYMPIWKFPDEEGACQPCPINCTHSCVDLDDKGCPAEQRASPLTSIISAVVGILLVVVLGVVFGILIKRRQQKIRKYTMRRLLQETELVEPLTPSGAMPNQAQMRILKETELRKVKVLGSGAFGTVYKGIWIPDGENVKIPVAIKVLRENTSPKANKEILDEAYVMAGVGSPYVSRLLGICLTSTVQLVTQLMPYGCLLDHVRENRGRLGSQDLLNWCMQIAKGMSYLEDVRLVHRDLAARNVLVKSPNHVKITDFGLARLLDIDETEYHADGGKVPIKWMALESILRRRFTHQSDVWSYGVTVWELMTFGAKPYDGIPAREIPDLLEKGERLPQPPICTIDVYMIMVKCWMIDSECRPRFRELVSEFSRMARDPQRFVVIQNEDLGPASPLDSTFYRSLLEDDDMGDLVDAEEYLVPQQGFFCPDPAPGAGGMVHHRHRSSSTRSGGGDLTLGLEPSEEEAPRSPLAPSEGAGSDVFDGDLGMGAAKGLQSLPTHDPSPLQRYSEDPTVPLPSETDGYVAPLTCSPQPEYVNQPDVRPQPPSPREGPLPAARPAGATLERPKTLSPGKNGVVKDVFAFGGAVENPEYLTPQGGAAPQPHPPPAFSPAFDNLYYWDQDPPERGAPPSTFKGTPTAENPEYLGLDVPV
Assay: as above
Conditions: 18-24 h, at 10 µM, stronger effect = lower value
In the case of `CCc1nnc(NC(=O)c2ccc(COc3ccc(C)cc3)o2)s1`, the Her2 level is reported as 93.5% (inactive). For `CC(C)Cn1c(CN2CCN(c3ccccc3F)CC2)nc2c1c(=O)[nH]c(=O)n2C`, the Her2 level was 93% (inactive). For `O=C(CN(c1ccc(F)cc1)S(=O)(=O)c1ccc2c(c1)OCCO2)Nc1ccc2c(c1)OCO2`, the Her2 level was 89.5% (inactive). For `CC1(C)Cc2noc(N)c2C(C)(C)N1O`, the Her2 level was 91% (inactive). In the case of `COC(=O)CCn1nnc(-c2cccs2)n1`, the Her2 level is reported as 126% (inactive). In the case of `CCOc1ccc(N(C(C)=O)C2C=CS(=O)(=O)C2)cc1` (stereo unspecified), the Her2 level is reported as 90.5% (inactive). With `CS(=O)(=O)N1CCCC(C(=O)NCCCN2CCC(Cc3ccccc3)CC2)C1` (stereo unspecified) the Her2 level was 115% (inactive). With `Cn1c(=O)cc(OCC(=O)NCCCN2CCN(c3cccc(Cl)c3)CC2)c2ccccc21` the Her2 level was 74.5% (inactive). With `CCC(C)NC(=O)c1ccccc1NC(=O)C(C)N(c1ccccc1)S(C)(=O)=O` (stereo unspecified) the Her2 level was 102% (inactive). For `COc1ccc2nc3oc(C(=O)NC4CCN(Cc5ccccc5)CC4)cc3cc2c1`, the Her2 level was 89.5% (inactive). In the case of `Cc1c(Cl)cccc1N1C(=O)c2ccccc2C1=O`, the Her2 level is reported as 85.5% (inactive). In the case of `O=C(NC1CCCC1)C(c1ccco1)N(Cc1ccccc1)C(=O)c1csnn1` (stereo unspecified), the Her2 level is reported as 76% (inactive). For `O=C(O)Cn1cc(C(=O)c2ccco2)c2ccccc21`, the Her2 level was 100% (inactive). In the case of `CC(C)(C)Cc1nc(-c2ccccn2)no1`, the Her2 level is reported as 114% (inactive). In the case of `COCC(=O)N(Cc1ccc(OC)cc1)Cc1nc2ccccc2c(=O)[nH]1`, the Her2 level is reported as 108% (inactive). For `CCCN1C(=O)SC(CC(=O)Nc2ccc(Br)cc2)C1=O` (stereo unspecified), the Her2 level was 112% (inactive). In the case of `COc1cccc(C(=O)n2cnnc2N)c1OC`, the Her2 level is reported as 88.5% (inactive). For `O=C(Cn1c(=O)n(Cc2ccc3c(c2)OCO3)c(=O)c2ccccc21)N1CCCc2ccccc21`, the Her2 level was 80.5% (inactive). In the case of `CC(C)[C@H](NC(=O)NC1CCCC1)C(=O)O`, the Her2 level is reported as 97.5% (inactive). With `COc1ccc(-c2cc3n(n2)CCc2nc4ccccc4n2-3)cc1` the Her2 level was 70% (inactive). In the case of `CCc1nc2scc(-c3ccccc3)c2c(=O)n1N`, the Her2 level is reported as 119% (inactive). With `O=S(=O)(Nc1cccc2ncccc12)c1cccs1` the Her2 level was 13% (active). In the case of `O=C(O)c1cccc(CN2C(=O)SC(Nc3ccccc3)C2=O)c1` (stereo unspecified), the Her2 level is reported as 89% (inactive). With `Cc1nc2ccc(N3C(=O)CCC3=O)cc2[nH]1` the Her2 level was 101% (inactive). In the case of `COCCn1nnnc1C(c1ccc(OC)cc1)N1CCN(c2ccccc2F)CC1` (stereo unspecified), the Her2 level is reported as 101% (inactive). In the case of `O=S(=O)(c1ccc2nc(Cc3cccc(C(F)(F)F)c3)[nH]c2c1)N1CCOCC1`, the Her2 level is reported as 91% (inactive). For `Cc1nnc(SCC(=O)N(C(C)C)C(C)C)nc1C`, the Her2 level was 88.5% (inactive). In the case of `O=C(NC1CCCCC1)C1CC(O)CN1C(=O)OCc1ccccc1` (stereo unspecified), the Her2 level is reported as 93% (inactive). In the case of `CCOC(=O)c1ccc(CC2S/C(=C(\C#N)C(C)=O)NC2=O)cc1` (stereo unspecified), the Her2 level is reported as 89.5% (inactive). With `COc1ccc(C2CC(=O)C(C=NCCN3CCOCC3)=C(O)C2)cc1` (stereo unspecified) the Her2 level was 87% (inactive). In the case of `CN1C(=O)CCC1(O)c1ccccc1` (stereo unspecified), the Her2 level is reported as 98% (inactive). In the case of `O=c1[nH]c(/C(=N\O)c2ccccc2)no1`, the Her2 level is reported as 82% (inactive). In the case of `COC(=O)C1=C(N)Oc2cc(C)[nH]c(=O)c2C1c1ccncc1` (stereo unspecified), the Her2 level is reported as 106% (inactive). In the case of `O=C(c1cc(S(=O)(=O)N2CCOCC2)ccc1F)N1CCCc2ccccc21`, the Her2 level is reported as 87% (inactive). For `CCc1nc(C)c(C#N)c2cc(OC)c(OC)cc12`, the Her2 level was 90% (inactive). In the case of `COc1ccc2c(c1OC)C(=O)N(c1ccc3c(c1)CCC3)C2=O`, the Her2 level is reported as 100% (inactive). For `COc1cc(CC(=O)NCc2ccc3c(c2)OCO3)cc(OC)c1OC`, the Her2 level was 78.5% (inactive). For `COc1ccc(CCNC(=O)c2ccc(N3CCCC3=O)cc2)cc1OC`, the Her2 level was 108% (inactive). For `COc1ccccc1NC(=O)c1ccc(COc2ccccc2OC)o1`, the Her2 level was 97% (inactive). In the case of `COc1ccc(NC(=O)CSC2=C(C#N)C(c3ccco3)C3=C(CCCC3=O)N2)c(OC)c1` (stereo unspecified), the Her2 level is reported as 93% (inactive).
